The results in this text go back to PubChem BioAssay (EPA / NIEHS).

Broadly, the AC50 is the concentration at which the activity in the assay is half-maximal.

Inconclusive results are not listed. Calls of active or inactive are those of the source. Rule for the calls: active = hit-call score of the fitted dose curve at least 0.9, where 1 is the maximum; inconclusive = response in the unintended direction; inactive = score below 0.9.

Sequence of Glucocorticoid receptor (Homo sapiens) (P04150 whole entry, looked up): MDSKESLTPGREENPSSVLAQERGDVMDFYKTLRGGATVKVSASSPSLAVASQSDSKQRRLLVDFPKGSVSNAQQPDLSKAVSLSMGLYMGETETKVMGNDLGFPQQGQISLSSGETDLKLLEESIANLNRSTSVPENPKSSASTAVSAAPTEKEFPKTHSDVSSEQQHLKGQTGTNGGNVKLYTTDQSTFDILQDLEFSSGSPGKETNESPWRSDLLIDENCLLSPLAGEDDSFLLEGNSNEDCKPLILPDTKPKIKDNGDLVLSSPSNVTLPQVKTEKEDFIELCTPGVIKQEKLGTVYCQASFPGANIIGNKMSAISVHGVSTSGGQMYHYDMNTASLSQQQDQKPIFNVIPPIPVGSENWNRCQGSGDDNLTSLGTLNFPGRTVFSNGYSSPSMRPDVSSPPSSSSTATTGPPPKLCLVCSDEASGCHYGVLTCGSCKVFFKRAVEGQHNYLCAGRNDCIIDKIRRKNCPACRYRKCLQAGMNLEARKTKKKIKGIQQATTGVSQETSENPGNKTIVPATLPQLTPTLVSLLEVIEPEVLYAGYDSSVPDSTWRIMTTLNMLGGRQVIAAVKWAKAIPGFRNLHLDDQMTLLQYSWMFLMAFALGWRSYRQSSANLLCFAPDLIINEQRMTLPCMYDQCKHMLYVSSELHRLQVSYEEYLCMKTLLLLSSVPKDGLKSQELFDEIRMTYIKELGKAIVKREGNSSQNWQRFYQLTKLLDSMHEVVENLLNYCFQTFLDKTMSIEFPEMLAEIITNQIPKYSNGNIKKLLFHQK

In this test the target is Glucocorticoid receptor (Homo sapiens) (UniProt P04150). Put plainly: NVS_NR_hGR: NovaScreen (NVS) Nuclear Receptor Binding Assay for human Glucocorticoid Receptor (GR) (AID 2283363). The protocol:
NVS_NR_hGR is a biochemical, single-readout assay that uses extracted gene-proteins in a cell-free assay. Measurements were taken 16 hours after chemical dosing in a 96-well plate.NVS_NR_hGR is one of one assay component(s) measured or calculated from the NVS_NR_hGR assay. It is designed to make measurements of radioligand binding, a form of binding reporter, as detected with scintillation counting signals by Filter-based radiodetection technology.Data from the assay component NVS_NR_hGR was analyzed into 1 assay endpoint. This assay endpoint, NVS_NR_hGR, was analyzed in the positive analysis fitting direction relative to DMSO as the negative control and baseline of activity. Using a type of binding reporter, loss-of-signal activity can be used to understand changes in the binding as they relate to the gene NR3C1. Furthermore, this assay endpoint can be referred to as a primary readout, because the performed assay has only produced 1 assay endpoint. To generalize the intended target to other relatable targets, this assay endpoint is annotated to the nuclear receptor intended target family, where the subfamily is steroidal.
Binding assays used specific radioligands (tritiated, iodinated) with non-radioactive competitive displacement ligands in agonist or antagonist protocols (as indicated) and various reference compounds and inhibitors to titrate specific binding to receptors and transporters. Most enzyme assays (CYPs, kinases, phosphatases, proteases, HDACs) used recombinant protein and specific substrates (fluorescence mostly, some colorimetric and radioactive) and inhibitors, followed by a biochemical separation of substrate and product. All assays for the biochemical HTS were initially run in duplicate at a single concentration (10 uM for CYP450 assays and 25 uM for all others). […] Each assay was run with positive and negative controls, and concurrent controls on every plate. The follow-up (secondary) screen tested active chemical-pairs in concentration series, as well as a few additional assays not tested in the primary screen, some selected negative inactives, and several cases re-run in the concentration series for confirmatory purposes.
Take `O=S(=O)(O)c1ccccc1C=Cc1ccc(-c2ccc(C=Cc3ccccc3S(=O)(=O)O)cc2)cc1`: the AC50 is 3.61 µM (active).

Turning to `O=C(Nc1ccccc1SSc1ccccc1NC(=O)c1ccccc1)c1ccccc1`, the AC50 was 11.3 µM (active).

Turning to `C#CC1(O)CC[C@H]2[C@@H]3CCC4=CCCC[C@@H]4[C@H]3CC[C@@]21C` (stereo partly specified), the AC50 was 5.07 µM (active).

As to `Oc1ccc(Cl)cc1Cc1cc(Cl)ccc1O`, the AC50 was 2.65 µM (active).

Turning to `O=C1CCCC1`, the molecule was classed as inactive.

`c1ccc2c(c1)ccc1cc3c(ccc4ccccc43)cc12`: the molecule was classed as inactive.

For the molecule `CCN(CCC#N)c1ccc(N=Nc2c(Cl)cc([N+](=O)[O-])cc2Cl)cc1`, the AC50 is 25 µM (active).

Regarding `CCCCCCCC[N+](C)(CCCCCCCC)CCCCCCCC`, the molecule was classed as inactive.

As to `CC(C)c1ccc2c(C(C)C)cc(C(C)C)c(S(=O)(=O)O)c2c1`, the AC50 is 10.9 µM (active).

`CCCCCCCCCCCCCCCC[N+](C)(C)CC`: the AC50 is 2.81 µM (active).

For the molecule `CCCCCCCCCCCCCOP(=O)(O)O`, the AC50 was 10.4 µM (active).
